Screening results (PubChem)
A3G deaminase – APOBEC3G (human) deaminase inhibition. recombinant A3G, ssDNA deamination FAM/TAMRA fluorescence. inhibition, % at 20 µM. hit rate 0.28% among 330,000. AID 493012;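 active = inhibition of at least 40% at 20 µM, with no more than 30% in the related APOBEC3A deaminase screen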;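 note: plate controls were DMSO wells with A3G for no effect and wells lacking A3G enzyme for full effect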
AHR activator – activates the human aryl hydrocarbon receptor. AHR-responsive luciferase reporter cells, luminescence. AID 2796. hit rate 2.5% among 320,000. activation, % at 5 µM; in the data active = activation above about 47%;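 note: 0% = vehicle wells and 100% = reference agonist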
APOBEC3A inh – human APOBEC3A DNA deaminase inhibition. AID 493011. P31941. inhibition, % at 20 µM. hit rate 0.41% among 330,000. recombinant A3A, FAM/TAMRA ssDNA deamination fluorescence;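 active = at least 40% inhibition at 20 µM here, with at most 30% in a related deaminase screen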;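 note: plate controls were A3A with DMSO for no effect and wells lacking A3A enzyme for full effect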
NTR1 agonist – activates human neurotensin receptor 1; P30989; NTR1-U2OS beta-arrestin-GFP spot imaging, agonist mode; activation, % at 20 µM; hit rate 0.17% among 330,000; AID 493036;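 active = activation at or above 40% of the spot to cytoplasm intensity ratio, with at least 20 cells analyzed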;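 note: 0% = DMSO without peptide and 100% = 100 nM NTR1 peptide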
Target sequence (P30989 whole entry, looked up): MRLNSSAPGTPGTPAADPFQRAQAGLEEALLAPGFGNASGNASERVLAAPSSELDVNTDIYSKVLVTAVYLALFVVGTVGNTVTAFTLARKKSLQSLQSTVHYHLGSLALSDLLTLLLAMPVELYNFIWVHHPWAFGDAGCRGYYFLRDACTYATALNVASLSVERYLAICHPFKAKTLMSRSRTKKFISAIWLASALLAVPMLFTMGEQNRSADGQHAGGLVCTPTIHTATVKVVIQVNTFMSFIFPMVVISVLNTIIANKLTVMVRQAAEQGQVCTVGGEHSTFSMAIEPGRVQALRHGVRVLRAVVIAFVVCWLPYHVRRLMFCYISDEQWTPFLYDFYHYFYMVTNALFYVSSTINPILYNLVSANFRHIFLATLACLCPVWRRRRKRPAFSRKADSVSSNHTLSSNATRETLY
APOBEC3G confirm – APOBEC3G (human) deaminase inhibition, confirmed | shares compounds with A3G deaminase | recombinant A3G ssDNA deaminase, UDG/FAM-TAMRA fluorescence | inhibition, % at 20 µM | hit rate 72% among 890 | AID 493152;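 active = inhibition reaching a set limit in any replicate at 20 µM, the limit being 80% of the first screen's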
UDG A3G counter – inhibits E. coli UDG, flagging false APOBEC3G inhibitors. AID 504715. UDG counterscreen, FAM/TAMRA oligo fluorescence. 710 tested, under 10 active. inhibition, % at 20 µM. shares compounds with A3G deaminase;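 active = compounds giving 40% or more inhibition at 20 µM in any one of the three replicates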;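 note: plate controls were DMSO wells with UDG and oligo for no effect and DMSO wells lacking both for full effect; inhibitors lower the FAM signal released by uracil excision and alkaline cleavage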
An asterisk follows results filed as active; / = not tested or not shown. An excerpt weighted towards active compounds, which were near 3.2% of everything screened.

SMILES	A3G deaminase	AHR activator	APOBEC3A inh	NTR1 agonist	APOBEC3G confirm	UDG A3G counter
CCSS(=O)(=O)c1cccc2cccnc12	68*	-2	-2	3	66*	-1
Cc1nc(N=C(N)N)nc2ccccc12	0	6	3	0	/	/
CCc1nc2ccccc2c(C(=O)OCC(=O)Nc2ccc(S(=O)(=O)N3CCOCC3)cc2)c1C	3	3	3	11	/	/
COc1ccc2c3c(cccc13)OC2=O	-1	2	6	1	/	/
CCn1cc(C(=O)NCC(OC)OC)c(=O)c2cc(S(=O)(=O)N3CCC(C)CC3)ccc21	59*	-1	-2	1	-2	-2
CC(=O)C(Sc1nn(C)c(=S)s1)C(=O)Nc1ccccc1 (configuration not stated)	57*	3	2	0	40*	-5
CCOC(=O)c1ccc(NC(=O)CC2Sc3ncnn3C2=O)cc1 (configuration not stated)	42*	-5	-3	-2	50*	1
O=S1OC(c2ccccc2)c2cc(Cl)ccc21 (configuration not stated)	41*	2	5	2	4	/
CCN(CC)C(=O)c1sc2nc(N3CCOCC3)c3c(c2c1N)CCCC3	49*	20	0	0	23	/
N#Cc1cn(CC(=O)O)c2ccccc12	70*	28	-12	-3	-5	-3
Cc1ccc(OCCC(=O)NNC(=O)c2nn(C)c(=O)c3ccccc23)cc1	0	0	2	2	/	/
NC(=O)c1c(NC(=O)C2CCCO2)sc2c1CCCC2 (configuration not stated)	40*	9	5	-1	26	/
O=c1c(O)c(-c2cc(O)c(O)c(O)c2)oc2cc(O)cc(O)c12	41*	4	21	2	73*	2
COc1cccc(N2CCN(CC(=O)Nc3ccc(SC(F)F)cc3)CC2)c1	-2	3	0	-1	/	/
COc1cccc(/C=C(\C#N)c2nc3ccc(C)cc3[nH]2)c1OCC(=O)O	-5	31	-6	-1	/	/
Cc1ccc(-c2cn3c(=S)[nH]nc3s2)cc1	80*	0	3	1	66*	-4
Clc1ccc(-c2onc3c2CCCC3)cc1	-5	-4	-3	2	/	/
CCOC(=O)c1sc(=S)n(C)c1NC(=O)c1cccc(Br)c1	47*	-3	-1	0	1	-3
Cc1ccc(/C=C/C(=O)NC2CCCCCCC2)o1	50*	7	10	4	38*	-3
Cc1ccc(NC(=O)c2cc3c(=O)oc4ccc(C)cc4c3s2)nc1	-6	-1	0	-1	/	/
CC(C)Cn1c(-c2cccc(S(=O)(=O)N3CCOCC3)c2)n[nH]c1=S	44*	-1	-1	2	69*	1
CCOc1ccccc1N(CC(=O)NC1CCCC1)C(=O)CNC(=O)c1cccs1	-9	-2	-5	0	/	/
CC(C)Cn1c(-c2ccc(Br)o2)n[nH]c1=S	41*	2	-4	0	76*	-4
CC(/C=N/n1c(-c2ccncc2)n[nH]c1=S)=C\c1ccco1	66*	20	-1	0	90*	5
NC(=O)c1c(NC(=O)C2COc3ccccc3O2)sc2c1CCN(Cc1ccccc1)C2 (configuration not stated)	-3	-1	-5	14	/	/
SMILES	A3G deaminase	AHR activator	APOBEC3A inh	NTR1 agonist	APOBEC3G confirm	UDG A3G counter
COc1ccc(/C=N/n2c(-c3n[nH]c4c3CCC4)n[nH]c2=S)cc1OC	48*	6	0	1	61*	-3
O=C(Nc1cccc(Cl)c1N1CCOCC1)c1cccnc1Cl	-5	6	-2	0	/	/
O=c1cc(CN2CCN(c3ccc(O)cc3)CC2)nc2scc(-c3ccccc3)n12	73*	9	16	0	9	/
CC(=O)C1=C(C)N(Cc2ccccc2)C(=O)N[C@H]1CCc1ccccc1	12	3	2	-1	/	/
COc1cc(CNCCNC(=O)c2nonc2N)ccc1OCc1ccc(Cl)cc1	79*	4	-7	0	-2	-6
CC(C)(C)S(=O)(=O)Cc1nc(-c2ccc(Cl)c(Cl)c2)cs1	67*	8	7	0	-1	/
COc1ccc2c3c(cccc13)N(C)N=C2C	45*	19	26	0	40*	/
CCCCN(CC)S(=O)(=O)c1ccccc1	-4	-2	-1	0	/	/
Cn1cccc1/C=N/n1c(-c2ccco2)n[nH]c1=S	44*	6	-4	-1	80*	-3
